# In all, about 310,000 compounds went through this assay and about 14,000 (4.5%) showed an effect of 50% or more. The effect is printed as a negative number. The list comes from a sample in which strong results are over-represented; it also holds similar structures and randomly drawn compounds.
# Molecular target: human ether-à-go-go-related gene (hERG) potassium channel (human, UniProt Q12809)
# Assay: primary screen, population patch clamp on CHO cells stably expressing hERG; higher = less effect of the substance
# 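Note: peak tail current of the secondary pulse compared with the same well before compound.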
# human ether-à-go-go-related gene (hERG) potassium channel, sequence (Q12809 whole entry, looked up): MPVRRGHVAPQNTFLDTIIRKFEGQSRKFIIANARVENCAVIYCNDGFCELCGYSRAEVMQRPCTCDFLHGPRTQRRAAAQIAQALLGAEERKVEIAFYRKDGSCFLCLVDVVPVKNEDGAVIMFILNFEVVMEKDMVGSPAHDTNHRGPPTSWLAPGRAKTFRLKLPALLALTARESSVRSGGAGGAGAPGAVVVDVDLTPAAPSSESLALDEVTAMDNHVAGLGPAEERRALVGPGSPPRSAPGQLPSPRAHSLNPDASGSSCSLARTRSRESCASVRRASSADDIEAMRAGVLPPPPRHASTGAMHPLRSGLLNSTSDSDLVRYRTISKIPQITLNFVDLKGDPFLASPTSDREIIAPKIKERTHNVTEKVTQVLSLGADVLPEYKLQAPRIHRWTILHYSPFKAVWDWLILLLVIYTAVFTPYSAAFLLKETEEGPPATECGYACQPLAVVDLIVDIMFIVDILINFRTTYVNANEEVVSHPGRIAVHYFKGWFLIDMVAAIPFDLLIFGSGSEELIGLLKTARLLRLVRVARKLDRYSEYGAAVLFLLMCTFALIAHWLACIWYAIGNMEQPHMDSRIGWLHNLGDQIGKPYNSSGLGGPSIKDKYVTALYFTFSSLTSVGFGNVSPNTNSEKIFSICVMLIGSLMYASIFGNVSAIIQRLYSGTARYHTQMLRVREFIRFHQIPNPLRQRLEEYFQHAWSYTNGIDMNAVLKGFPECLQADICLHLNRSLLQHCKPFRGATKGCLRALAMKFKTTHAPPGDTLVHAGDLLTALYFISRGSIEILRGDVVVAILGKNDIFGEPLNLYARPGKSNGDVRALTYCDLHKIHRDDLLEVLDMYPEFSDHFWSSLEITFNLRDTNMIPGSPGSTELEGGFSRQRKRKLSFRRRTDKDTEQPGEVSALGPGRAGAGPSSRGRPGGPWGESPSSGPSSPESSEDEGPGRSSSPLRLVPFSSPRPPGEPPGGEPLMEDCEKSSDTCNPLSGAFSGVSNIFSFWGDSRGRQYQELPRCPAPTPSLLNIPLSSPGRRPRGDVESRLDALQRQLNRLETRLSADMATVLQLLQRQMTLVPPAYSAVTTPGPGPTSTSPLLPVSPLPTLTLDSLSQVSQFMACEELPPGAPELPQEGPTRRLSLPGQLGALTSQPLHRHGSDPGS
row,Structure (SMILES),"hERG current change (%, negative = inhibition) at 10uM [%]"
1,CCN1CCN(Cc2ccc(OCc3ccccc3)c(OC)c2)CC1,-17.7
2,COc1ccccc1/C=N/NC(=O)c1ccc(Cn2nc([N+](=O)[O-])cc2C)cc1,-12.7
3,CCOCCCNC(=O)c1ccc(CS(=O)(=O)c2cccc(C(F)(F)F)c2)o1,6.78
4,CCCn1c2ccc(F)cc2c2nnc(SCCN3CCCCC3)nc21,-64.2
5,O=C(CSc1nnc(COc2ccc(Cl)cc2)n1Cc1ccco1)c1ccccc1F,13.1
6,CN(C)CCCn1c2c(c(SCC(=O)Nc3cccc4ccccc34)nc1=O)CCCC2,-45.6
7,CCCn1c(SCC(=O)Nc2ccccc2N2CCCCC2)nc2c1c(=O)n(C)c(=O)n2C,-29.9
8,CCCCN1CCCC1CNC(=O)c1cc(C#N)c2ccccc2c1OC (stereo not shown),-64.3
9,Cc1ccc2c(c1)c1c(n2C)C(C(N)=O)CCC1 (stereo not shown),-19.5
10,CN(C)c1ccc(NC(=O)c2cccc([N+](=O)[O-])c2)c2ccccc12,-4.86
11,CCC[N+](CC#Cc1ccccc1)(CCC)CC(=O)OC,9.58
12,CCOC(=O)CNC(=O)CSc1nnc(-c2ccco2)n1Cc1ccco1,10.4
13,COC(=O)c1cc(NC(=O)CC2NCCNC2=O)cc(C(=O)OC)c1 (stereo not shown),5.72
14,COc1ccc(C(CCN(Cc2ccc(OC)c(OC)c2)C(C)=O)c2ccccc2)cc1 (stereo not shown),-33.9
15,CCc1nn(CC(=O)NCCCN(C)Cc2ccccc2)c(=O)c2cc3sc(C)cc3n12,-69.9
16,O=c1[nH]c(O)c(N=Nc2ccc(S(=O)(=O)N3CCOCC3)cc2)c(=O)[nH]1,-4.59
17,COc1ccccc1NC(=O)c1nnn(CC(=O)Nc2cc(C)cc(C)c2)c1N,17
18,O=C1CN=C(c2ccccc2)c2cc(Br)ccc2N1Cc1cc(=O)n2ccccc2n1,-51.7
19,CCOC(=O)N/N=C/C(Cl)=C/c1ccccc1,0.407
20,O=C(NC1=NCCS1)C1CCN(S(=O)(=O)c2ccccc2C(F)(F)F)CC1,6.92

row,Structure (SMILES),"hERG current change (%, negative = inhibition) at 10uM [%]"
1,CCN(CC)CCCNC(=O)c1cc2c(=O)n(CC)c3ccccc3c2s1,-14.9
2,CCOC(=O)N1CCC(NC(=O)Cn2c3c(c(-c4ccccc4Cl)cc2=O)CCC3)CC1,-8.61
3,CC(=O)c1ccc2c(c1)C1C(Cl)C(Sc3ccccc3[N+](=O)[O-])CC1C(C(=O)O)N2 (stereo not shown),-20.8
4,COc1ccc(CN2CCCC(C(=O)c3cccc(Cl)c3)C2)cc1 (stereo not shown),-57.4
5,COCCn1nnnc1C(C(C)C)N(Cc1cccnc1)Cc1cc2cc(OC)ccc2[nH]c1=O (stereo not shown),-29.3
6,Cc1ccccc1C(OCCN(C(C)C)C(C)C)c1ccccc1.O=C(O)/C=C\C(=O)O (stereo not shown),-68.3
7,CN(C)S(=O)(=O)c1ccc(N2CCCC2)c(C(=O)Nc2cccc(F)c2)c1,0.224
8,Cc1ccc(CC(=O)NC2CCN(Cc3ccccc3)CC2)cc1,-12.7
9,CC(=O)N1CC[n+]2c(-c3ccc(Cl)cc3)csc21.[Br-],-1.19
10,CN(C)S(=O)(=O)c1cccc(C(=O)NCc2ccco2)c1,10.7
11,CC(=O)N1CCN(C(=O)COc2ccc(N(C)S(=O)(=O)c3cccs3)cc2)CC1,-14.7
12,CCOC(=O)C1(CCOc2ccccc2)CCN(Cc2ccc(C#CCCO)cc2)CC1,-53.3
13,Brc1cccc(-c2nnc3sc(CNC4CCCC4)cn23)c1,-16.2
14,COC(=O)[C@H](Cc1ccccc1)NC(=O)N1CCN(Cc2ccccc2)CC1,-58.6
15,O=C(CCCCCN1C(=O)c2cccc3cccc(c23)C1=O)NCCCO,-1.71
16,Cn1c(O)c(C=Nc2ccccc2-c2ccccc2)c(=O)n(C)c1=O,4.4
17,O=S(=O)(Nc1ncccn1)c1ccc(NS(=O)(=O)c2cc(Cl)ccc2Cl)cc1,31.6
18,COc1ccc(C2C3=C(CC(C)(C)CC3=O)OC(N)=C2[N+](=O)[O-])cc1 (stereo not shown),8.74
19,COc1ccc(CNC(=O)c2cccnc2Sc2ccc(C)c(C)c2)cc1,3.63
20,Cc1ccc(CNC(=O)C2CCC(=O)N(Cc3ccc(Cl)cc3)C2)cc1F (stereo not shown),-63.6

row,Structure (SMILES),"hERG current change (%, negative = inhibition) at 10uM [%]"
1,CN(C/C=C/c1ccccc1[N+](=O)[O-])Cc1ccccc1,-46
2,O=C(NC1CCCCCC1)C1CCN(S(=O)(=O)c2cnc[nH]2)CC1,8.78
3,CC(C)NC(=O)CSc1nnc(COc2ccccc2Cl)o1,9.76
4,CCOC(=O)C1(CC)CC(CSc2nc3ccccc3[nH]2)OC1=O.Cl (stereo not shown),-2.61
5,S=C(Nc1ccc(Cl)cc1)NC1CC2CCC(C1)N2Cc1ccccc1 (stereo not shown),-66.1
6,O=C(O)C(=O)O.O=C(c1cccc(F)c1)N1CCN(Cc2cccc(Br)c2)CC1,-48.6
7,O=C(NCc1ccccn1)c1cccc(NS(=O)(=O)c2ccc(Br)cc2)c1,-19.8
8,Cc1c(C(=O)N2CCC(Cc3ccccc3)CC2)cccc1[N+](=O)[O-],-34.3
9,COc1ccc2cc3cc(C(=O)NCCC(C)C)oc3nc2c1,6.93
10,Cc1ccccc1N1CCN(C2CCCN(C(=O)c3cc(CC(C)C)nn3C)C2)CC1 (stereo not shown),-31.7
11,O=C(NCc1ccco1)Nc1ccc2nsnc2c1,10.7
12,CCn1c(SCc2nnc(-c3ccccc3)o2)nnc1-c1ccc(S(=O)(=O)N2CCCC2)cc1,-34.6
13,O=C(Nc1ccc(F)cc1F)N1CCN(C/C=C/c2ccccc2)CC1,-39.9
14,OCC1(Cc2cccc(Cl)c2)CCCN(Cc2ccc3cc(F)ccc3n2)C1 (stereo not shown),-23.8
15,O=C(COC(=O)c1ccccn1)Nc1ccccc1OC(F)F,6.71
16,Cc1csc(NC(=O)CSc2nnc(C)n2Cc2ccco2)n1,-1.85
17,COc1ccccc1CNCC(O)(c1ccc(F)cc1)c1ccc(F)cc1,-68
18,O=C(Cc1cn(Cc2cccc(Cl)c2)c2ccccc12)N1CCCC1,-50
